TDP1 block: qHTS Assay for Inhibitors of Tyrosyl-DNA Phosphodiesterase (TDP1); recombinant TDP1, AlphaScreen DNA substrate cleavage; Potency, µM (top dose mostly 130 µM), without a hit: top-dose activity change, negative = inhibition, hits mostly inhibitors; 0.28% of 350,000 active; Tyrosyl-DNA phosphodiesterase 1 (Homo sapiens), Q9NUW8; also: potency is read from the fitted curve at half-maximal effect; nearly all actives have a fitted effect of over 40% in size
Target sequence (Q9NUW8 whole entry, looked up): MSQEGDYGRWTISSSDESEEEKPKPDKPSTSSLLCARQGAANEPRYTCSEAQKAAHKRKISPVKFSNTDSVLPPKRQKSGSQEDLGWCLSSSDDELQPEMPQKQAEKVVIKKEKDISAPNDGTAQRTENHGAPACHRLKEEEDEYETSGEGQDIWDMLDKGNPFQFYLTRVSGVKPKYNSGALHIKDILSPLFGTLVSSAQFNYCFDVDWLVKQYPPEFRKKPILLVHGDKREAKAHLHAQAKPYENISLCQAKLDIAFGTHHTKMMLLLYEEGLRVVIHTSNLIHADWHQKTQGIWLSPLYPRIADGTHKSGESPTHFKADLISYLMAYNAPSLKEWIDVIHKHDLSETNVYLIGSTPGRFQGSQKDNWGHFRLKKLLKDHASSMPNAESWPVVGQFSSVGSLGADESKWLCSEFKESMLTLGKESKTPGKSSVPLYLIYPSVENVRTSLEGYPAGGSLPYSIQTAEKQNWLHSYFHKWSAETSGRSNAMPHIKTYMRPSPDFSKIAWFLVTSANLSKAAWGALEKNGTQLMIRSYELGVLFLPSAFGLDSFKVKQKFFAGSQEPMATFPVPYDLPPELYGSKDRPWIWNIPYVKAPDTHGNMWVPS
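Recombinant human Tdp1 (E. coli-expressed, 1 nM final) preincubated with compounds 15 min at room temperature, then 5'-biotin/3'-phosphotyrosine-FITC DNA substrate (15 nM final) added for 5 min. AlphaScreen beads (10 ug/ml final) added 10 min; cleavage lowers signal.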
Six1-Eya2 blk: qHTS Assay for Inhibitors of the Six1/Eya2 Interaction; Homeobox protein SIX1 (Homo sapiens) + Protein phosphatase EYA2 (Homo sapiens), …; AlphaScreen GST-Six1/His-Eya2 binding, biochemical; hits give low values; activity change, % (concentration not given with the values); 0.56% of 360,000 active; AID 651725, 2012; in the data active = activity change below about -65%; inconclusive = mostly about -30% to -63%
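AlphaScreen with GST-Six1 and His-Eya2 (5X mix: 250 nM and 500 nM), glutathione donor and nickel acceptor beads; buffer 50 mM Tris pH 8.0, 300 mM NaCl, 1 mM TCEP; 1 h at 37 C in the dark.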
CtBP-E1A blk: qHTS Assay for Inhibitors of the CtBP/E1A Interaction; AID 651724, 2012; AlphaScreen GST-E1A/His-CtBP binding, 1536-well; hits give low values; activity change, % (concentration not given with the values); 0.49% of 340,000 active; CtBP / adenovirus E1A interaction (AlphaScreen); in the data active = activity change below about -65%; inconclusive = mostly about -30% to -63%
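GST-E1A and His-tagged CtBP (125 nM each as 5X stock) were preincubated with pin-transferred compound for 2 h at 37 °C in the dark, then glutathione donor and nickel acceptor beads were added for 1 h before AlphaScreen reading.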
TDP1 cell CPT: qHTS for Inhibitors of human tyrosyl-DNA phosphodiesterase 1 (TDP1): qHTS in cells in presence of CPT; 12% of 420,000 active; chicken DT40 Tdp1-/-;hTDP1 cells + 20 nM CPT, ATP luminescence, 48 h; Potency, µM (highest dose often 46.2 µM), for inactives: at the top dose activity change, negative = growth inhibition, usual class: inhibitors; AID 686979, 2013; also: potency is read from the fitted curve at half-maximal effect; nearly all actives have a fitted effect of over 55% in size
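Chicken DT40 Tdp1-/- cells complemented with human TDP1, 400 cells/well, exposed to compounds plus 20 nM camptothecin for at least 48 h at 37 C; viability read as ATP content by CellTiter-Glo luminescence.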
IL1B secr inh: qHTS for Inhibitors of Inflammasome Signaling: IL-1-beta AlphaLISA Primary Screen; THP-1 LPS/ATP IL-1B secretion, AlphaLISA, 16 h; hits give low values; activity change, % at 57.5 µM; 4.7% of 360,000 active; AID 743279, 2014; in the data active = activity change below about -50%; inconclusive = mostly about -30% to -49%
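THP-1 cells pretreated 1 hr with compounds (up to 57.5 uM final), then stimulated with LPS (250 ng/mL final) plus ATP (1.25 mM final); secreted IL-1B measured by AlphaLISA after 16 hr, decreased signal indicating inhibition.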
DT40 TDP1 no CPT: qHTS for Inhibitors of human tyrosyl-DNA phosphodiesterase 1 (TDP1): qHTS in cells in absence of CPT. DT40 Tdp1-/- hTDP1 cells, no CPT, ATP luminescence, 48 h. Potency, µM (highest dose often 46.2 µM), inactives show at the highest dose activity change, negative = growth inhibition, most hits filed as inhibitors. 15% of 420,000 active; also: potency is read from the fitted curve at half-maximal effect; nearly all actives have a fitted effect of over 55% in size
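Chicken DT40 Tdp1-/- cells complemented with human TDP1, screened without camptothecin (DMSO vehicle only), 400 cells/well. Compounds pin-transferred, cells incubated at 37 °C for at least 48 hr. Growth read as ATP-dependent luminescence (CellTiter-Glo, 30 min at RT).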
An asterisk follows results filed as active; u = inconclusive; x = not tested or not shown; [ ] = another dose, or the depositor's remark. A selection: hits, their analogues and other compounds. The true share with any hit is near 18%. Unless noted, calls follow the shape of the dose curve; as a rule, active = well fitted curve in the direction sought with a large enough effect; inconclusive = small, poorly fitted or top-dose-only effect, or another doubt; inactive = no such curve, though single readings can be large; an effect the other way counts as inactive or inconclusive. % is scaled to controls: 0 for no effect and ±100 for the full control effect.

SMILES	TDP1 block	Six1-Eya2 blk	CtBP-E1A blk	TDP1 cell CPT	IL1B secr inh	DT40 TDP1 no CPT
CCOC(=O)c1nn(-c2ccc(C)cc2)c(=O)cc1OCC(=O)Nc1ccc(OC)cc1	45µM*	9	-19	-4%	10	-16%
Cc1ccc(S(=O)(=O)Oc2ccccc2/C=N/NC(=O)c2nn(C)cc2[N+](=O)[O-])cc1	5%	-3	-3	u	u	16µM*
CCOC(=O)c1sc2nc(CSc3ccccc3)nc(N3CCC(C(N)=O)CC3)c2c1C	4%	-12	-22	u	-116*	23µM*
CCOC(=O)c1sc2nc(CC(=O)OC)nc(N3CCN(c4ccccn4)CC3)c2c1C	3%	-2	13	23µM*	-12	18µM*
COc1ccc2c(CC(=O)N[C@@H](Cc3c[nH]c4ccccc34)C(=O)O)cc(=O)oc2c1	x	-4	-2	-1%	22	-1%
Cc1cc(=O)n2[nH]c(N)c(N=Nc3ccccc3F)c2n1	8%	-22	-15	u	10	16µM*
Cc1ccc(NC(=O)CCN2C(=O)NC3(CCCC3)C2=O)c(C)c1	0%[56.1 µM]	4	x	-2%	-13	3.3µM*
O=C(Nc1ccc(-c2nc3ccccc3[nH]2)cc1)C1CCCO1 (configuration not stated)	11%	-5	6	18µM*	-15	15µM*
C=CCN=C(NC#N)SCC(=O)NC(C)(C)C	1%	3	2	-24%	6	0%
Cc1ccc(CCNC(=O)c2ccc(Nc3nc4ccccc4n4nnnc34)cc2)cc1	-8%	x	x	u	x	18µM*
O=C(c1cc2nc(-c3ccco3)cc(C(F)(F)F)n2n1)N1CCN(c2ccccn2)CC1	4%	-5	-2	26µM*	-11	13µM*
COc1ccc(N(C)S(=O)(=O)c2ccc3c(c2)CCN3C(=O)C2CC2)c(OC)c1	5%	1	x	16µM*	6	18µM*
C=CCS(=O)(=O)N1CCCC(N2CCN(c3ccccc3OC)CC2)C1 (configuration not stated)	x	0	13	-10%	31	5%
CN(C(=O)COC(=O)/C=C/c1ccc(C(F)(F)F)cc1)c1c(N)n(Cc2ccccc2)c(=O)[nH]c1=O	x	-2	-9	6.5µM*	-4	6.5µM*
O=C(/C=C/c1ccc(OCCCF)cc1)NCc1ccc(Cl)c(Cl)c1	6%	-1	-2	-9%	1	u
Cc1nn(-c2nc(-c3ccc(F)cc3)cc(C(F)(F)F)n2)c(C)c1Cl	-8%	x	x	18µM*	x	18µM*
CCOC(=O)c1c(-c2ccc(C)o2)csc1NC(=O)CN1CCN(CC)CC1	-4%	-10	0	u	-18	29µM*
CN1C(c2ccc(F)cc2)=CS/C1=C(/C#N)c1nnc(N2CCOCC2)n1-c1ccccc1	3%	2	-8	u	-6	-11%
CCO/C=C/C(O)(CNC(=O)c1ccc(C(C)(C)C)cc1)C(F)(F)F (configuration not stated)	0%	-2	-3	u	-2	16µM*
CCN(C(=O)c1ccc(N2CC3CC(C2)c2cccc(=O)n2C3)c(NC(=O)c2ccncc2)c1)c1cccc(C)c1 (configuration not stated)	1%	-13	-22	-10%	u	-3%
O=C(CN1C(=O)C2(SCC(=O)N2c2cccc(F)c2)c2ccccc21)NCc1ccccc1Cl (configuration not stated)	2%	x	x	u	x	21µM*
CSc1ccc(CNC(=O)C2(C)CCCN2CC(C)C)cc1 (configuration not stated)	x	9	-14	18µM*	10	16µM*
O=C(CN1C(=O)c2ccccc2S1(=O)=O)Nc1ccccn1	-4%	-2	9	22%	-7	4%
O=C(/C=C/c1ccccc1)Nc1cc(S(=O)(=O)N2CCOCC2)ccc1N1CCOCC1	5%	28	1	-27%	-8	-5%
CC(=O)Nc1nc(C=C(Cl)Cl)cs1	-2%	0	-5	-19%	3	-1%
SMILES	TDP1 block	Six1-Eya2 blk	CtBP-E1A blk	TDP1 cell CPT	IL1B secr inh	DT40 TDP1 no CPT
Cc1cccc(-c2noc(CCC(=O)NCCc3ccccc3)n2)c1	x	8	0	-3%	-11	u
CCOc1ccc(Br)cc1S(=O)(=O)Nc1ccc(NC(=O)c2ccccc2F)cc1	6%	1	7	u	-8	16µM*
O=C(Nc1ccc(F)c(F)c1)c1ccc(-n2cncn2)c([N+](=O)[O-])c1	0%	1	-17	8.2µM*	u	u
O=C(CCCCCN1C(=O)[C@@H]2Cc3ccccc3CN2C1=O)N[C@@H](Cc1ccc(O)cc1)C(=O)O	x	3	-18	-11%	7	1%
O=C(c1ccccc1[N+](=O)[O-])N1CC2C3C=CC(C3)C2C1 (configuration not stated)	-1%	4	8	11%	14	-29%
C#CCOC(=O)c1ccccc1C(=O)N(CC)CC	2%	3	12	3%	-1	-15%
CCC(=O)N1CCc2cc(S(=O)(=O)NC(Cc3ccccc3)C(=O)Nc3ccccc3C)ccc21 (configuration not stated)	2%	x	x	-11%	x	-4%
Cc1cccnc1Oc1ncccc1N	x	1	9	3%	1	-3%
Cc1ccc(-n2ncc3c(N4CCN(c5ccccc5)CC4)ncnc32)c(C)c1	10%	-4	-9	5.8µM*	-69*	4.6µM*
Cc1ccc(COCC(CC(C)C)N2CCN(C(=O)c3cccc(C(F)(F)F)c3)CCC2=O)cc1 (configuration not stated)	3%	-2	7	u	-27	u
CCn1c(C(=O)N2CCCC(C(=O)O)C2)cc2sccc21 (configuration not stated)	-1%[56.1 µM]	4	3	-12%	8	-7%
COc1ccc(/C=N/NC(=O)c2cc(C3CC3)[nH]n2)cc1OC	1%	-1	-2	1%	-1	-22%
Oc1ccc(Cl)cc1CNc1nccs1	x	-4	7	-1%	8	-19%
O=[N+]([O-])c1ccccc1CNCCCCO	-1%	4	1	4%	12	-1%
CCOC(=O)c1ccc(NC(=O)CNS(=O)(=O)c2ccccc2)cc1	7%	5	13	u	-5	u
CCN(C(=O)COC(=O)/C=C/c1ccc(Cl)c(Cl)c1)c1c(N)n(Cc2ccccc2)c(=O)[nH]c1=O	x	-2	x	3.7µM*	17	2.1µM*
COc1ccccc1CNC(=O)COC(=O)c1cccc(S(=O)(=O)N2CCCC2)c1	1%	4	-3	-2%	0	-18%

Source: PubChem BioAssay (National Center for Advancing Translational Sciences (NCATS))
